Counter-ions that a name gives are not always drawn.

This test deals with Saccharomyces cerevisiae BY4741 SeMeCo community. Put plainly: z-score of subpopulation abundance vs DMSO median, subpopulation auxotrophic for HLUM; higher = larger share of this subpopulation than in DMSO controls. The note with it: 10 µM; 24 h; SM minimal medium; subpopulation (auxotrophy): HLUM. On the procedure: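 Fluorescent four-plasmid SeMeCo (self-establishing metabolically cooperating S. cerevisiae BY4741 community; plasmids pH-mRuby2, pL-mWasabi, pU-eCFP, pM-TagRFP657) was grown 24 h in minimal SM medium with each Selleck FDA-approved drug at 10 µM in 384-well plates. Cells were fixed and imaged by high-content confocal microscopy. For each auxotrophic subpopulation (and the prototroph), a z-score gives the deviation from the DMSO vehicle-control population median.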
Take `CCN(C)C(=O)Oc1cccc([C@H](C)N(C)C)c1` [Rivastigmine Tartrate]: the “z-score of subpopulation abundance” value is -0.16. With `Cn1cc(C2=C(c3cn(C4CCN(Cc5ccccn5)CC4)c4ccccc34)C(=O)NC2=O)c2ccccc21`, the “z-score of subpopulation abundance” value was -0.35. For the compound `CC[C@@]1(O)C(=O)OCc2c1cc1n(c2=O)Cc2cc3ccccc3nc2-1` [Camptothecin], the “z-score of subpopulation abundance” value is -0.44. For `CC(=O)O[C@H]1C[C@@H]2CC[C@@H]3[C@H](CC[C@@]4(C)[C@H]3C[C@H]([N+]3(C)CCCCC3)[C@@H]4OC(C)=O)[C@@]2(C)C[C@@H]1[N+]1(C)CCCCC1` [Pancuronium dibromide], the “z-score of subpopulation abundance” value was -0.93.

In the case of `CCCCCCCCCCCCCCCC[n+]1ccccc1` [Cetylpyridinium Chloride], the “z-score of subpopulation abundance” value is 49.4.

As for `O=[N+]([O-])C(Br)(CO)CO` [Bronopol], the “z-score of subpopulation abundance” value came out at 0.53. For `CC(C)(O)C(Cl)(Cl)Cl` [Chlorobutanol], the “z-score of subpopulation abundance” value was -0.06. Regarding `C=CCN1C[C@H](C(=O)N(CCCN(C)C)C(=O)NCC)C[C@@H]2c3cccc4[nH]cc(c34)C[C@H]21` [Cabergoline], the “z-score of subpopulation abundance” value worked out at 0.78. For `O=c1[nH]c2ccccc2n1CCCN1CCC(n2c(=O)[nH]c3cc(Cl)ccc32)CC1` [Domperidone], the “z-score of subpopulation abundance” value was found to be 0.88. Regarding `CC[C@H]1CN2CC[C@]3(C(=O)Nc4ccccc43)[C@@H]2C[C@@H]1/C(=C\OC)C(=O)OC` [Rhynchophylline], the “z-score of subpopulation abundance” value turned out to be 0. Regarding `N[C@@H]1C[C@H]1c1ccccc1` [Tranylcypromine (2-PCPA) HCl], the “z-score of subpopulation abundance” value is 0.28. For `NCC(O)c1ccc(O)cc1` (racemic) [(+,-)-Octopamine HCl], the “z-score of subpopulation abundance” value was -0.38. Then `COc1ccc2c(c1)[C@]13CCCC[C@@H]1[C@H](C2)N(C)CC3` [Dextromethorphan hydrobromide hydrate], with -0.5. Turning to `CN1c2ccccc2C(NCCCCCCC(=O)O)c2ccc(Cl)cc2S1(=O)=O` (centres undefined) [Tianeptine sodium], the “z-score of subpopulation abundance” value came to 0.87.

Take `CN[C@@H]1[C@@H](O)[C@@H](O[C@@H]2[C@@H](O)[C@H](O[C@H]3O[C@H](CN)CC[C@H]3N)[C@@H](N)C[C@H]2N)OC[C@]1(C)O.CN[C@@H]1[C@@H](O)[C@@H](O[C@@H]2[C@@H](O)[C@H](O[C@H]3O[C@H]([C@@H](C)N)CC[C@H]3N)[C@@H](N)C[C@H]2N)OC[C@]1(C)O.CN[C@@H]1[C@@H](O)[C@@H](O[C@@H]2[C@@H](O)[C@H](O[C@H]3O[C@H]([C@@H](C)NC)CC[C@H]3N)[C@@H](N)C[C@H]2N)OC[C@]1(C)O` [Gentamicin Sulfate]: the “z-score of subpopulation abundance” value worked out at 0.46. Then `Cc1cc(O)ccc1Cl` [Chlorocresol], with -0.16; and `CNC1CC(N)C(O)C(OC2OC(CO)C(O)C3OC4(OC(C(N)CO)C(O)C(O)C4O)OC23)C1O` (centres undefined) [Hygromycin B], with -0.53; and `C[C@H]1O[C@H](O[C@H]2[C@H](O)[C@@H](O)[C@@H](O)[C@H](O)[C@@H]2O)[C@@H](N)C[C@@H]1NC(=N)C(=O)O` [Kasugamycin hydrochloride], with -0.04. `CCN(C)C(=O)Oc1cccc([C@H](C)N(C)C)c1` [Rivastigmine]: the “z-score of subpopulation abundance” value is -0.15. Consider `Oc1cccc2cccnc12` [8-Hydroxyquinoline], for which the “z-score of subpopulation abundance” value turned out to be 0.11. For `CN1[C@@H]2C[C@@H](OC(=O)[C@H](CO)c3ccccc3)C[C@H]1[C@@H]1O[C@@H]12` [Scopolamine HBr trihydrate], the “z-score of subpopulation abundance” value is -0.22.

On to `O=C(O[C@H]1C[C@H]2CC[C@@H](C1)[N+]21CCCC1)C(O)(c1ccccc1)c1ccccc1` [Trospium chloride], for which the “z-score of subpopulation abundance” value was -0.2. Consider `O=c1cccc2n1C[C@@H]1CNC[C@H]2C1` [Cytisine], for which the “z-score of subpopulation abundance” value is -0.32. The result for `Nc1nc(N)nc(NC2CC2)n1` [Cyromazine] reads 1.21; that for `C#C[C@]1(O)C=C[C@H]2[C@@H]3CCC4=CC(=O)CC[C@@H]4[C@H]3CC[C@@]21CC` [Gestodene], -0.58. In the case of `C=C[C@H]1CN2CC[C@H]1C[C@H]2[C@H](O)c1ccnc2ccccc12` [Cinchonidine], the “z-score of subpopulation abundance” value worked out at 0.1. The result for `C[N+](C)(C)CCCCCCCCCC[N+](C)(C)C` [Decamethonium Bromide] reads -0.4; that for `CC(=O)OCC1=C(C(=O)O)N2C(=O)C(N)C2SC1` (centres undefined) [7-Aminocephalosporanic acid], -0.76. Regarding `CCN1CC2(OC(=O)c3ccccc3NC(C)=O)CCC(OC)C34C1C(CC23)C1(O)CC(OC)C2CC4C1(O)C2OC` (centres undefined) [Lappaconitine], the “z-score of subpopulation abundance” value was -0.44. Take `CN[C@@H]1[C@@H](O)[C@@H](O[C@@H]2[C@@H](O)[C@H](O[C@H]3O[C@H]([C@@H](C)O)[C@@H](O)[C@H](O)[C@H]3N)[C@@H](N)C[C@H]2N)OC[C@]1(C)O` [Geneticin (G418 Sulfate)]: the “z-score of subpopulation abundance” value is -0.56. Then `CN(C)C(=O)Oc1cccc([N+](C)(C)C)c1` [Neostigmine Bromide], with -0.18; and `NC(=O)CN1CCCC1=O` [Piracetam], with 0.98; and `CN1[C@@H]2C[C@@H](OC(=O)[C@H](CO)c3ccccc3)C[C@H]1[C@@H]1O[C@@H]12` [Scopolamine HBr], with -0.88.

Take `CCOC(=O)Nc1ccc(NCc2ccc(F)cc2)cc1N` [Retigabine 2HCl]: the “z-score of subpopulation abundance” value is -0.39.

Values taken from the supplement of paper PMC8975748.
